AMA1-RON2 inh: disrupts binding of P. falciparum AMA1 to RON2 | AlphaScreen AMA1-biotinylated RON2 peptide binding | Potency, µM (top dose mostly 58.2 µM), hits mostly inhibitors | 360,000 tested, 0.2% active | AID 720542; further: nearly all actives have a fitted effect of over 45% in size
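AMA1 (3D7) with his tag at 25 nM final met compounds first, then biotinylated RON2 peptide at 25 nM; detection used donor plus acceptor beads, 10 µg/mL apiece, read by AlphaScreen after 30 min at room temperature.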
FMDV antiviral: foot and mouth disease virus antiviral activity; Potency, µM (series often up to 57.9 µM), hits mostly inhibitors; AID 1159524; 410,000 tested, 1.2% active; FMDV antiviral cell-based qHTS; calls by dose curve; tested in HEK293T cells; further: read-out not given here; nearly all actives have a fitted effect of over 45% in size
Sm TGR block: S. mansoni TGR enzyme inhibition; purified TGR, DTNB reduction, TNB absorbance 405 nm; 360,000 tested, 3% active; Potency, µM (highest dose often 114 µM), most hits filed as inhibitors; further: nearly all actives have a fitted effect of over 60% in size
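Kinetic colorimetric format: TGR-catalysed, NADPH-driven DTNB reduction monitored via TNB absorbance. Enzyme dispensed at 20 nM; compound exposure 15 min at room temperature before reaction start.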
AmpC inh no detg: inhibitors of E. coli AmpC beta-lactamase without detergent | 330,000 tested, 0.52% active | P00811 | AID 485341 | AmpC nitrocefin hydrolysis, absorbance 480 nm, 0.0001% Triton | Potency, µM (series often up to 57.1 µM), usual class: inhibitors; further: nearly all actives have a fitted effect of over 20% in size
Target sequence (P00811 whole entry, looked up): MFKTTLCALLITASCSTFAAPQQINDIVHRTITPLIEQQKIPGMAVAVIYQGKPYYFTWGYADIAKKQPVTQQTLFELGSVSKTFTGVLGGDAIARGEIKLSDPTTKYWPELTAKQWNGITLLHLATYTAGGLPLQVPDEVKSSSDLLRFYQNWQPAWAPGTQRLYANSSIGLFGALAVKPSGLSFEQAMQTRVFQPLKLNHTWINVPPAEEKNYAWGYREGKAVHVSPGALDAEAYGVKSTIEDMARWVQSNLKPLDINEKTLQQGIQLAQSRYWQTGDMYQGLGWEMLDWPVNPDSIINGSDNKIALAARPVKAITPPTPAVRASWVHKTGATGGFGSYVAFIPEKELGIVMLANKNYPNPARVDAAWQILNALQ
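20 mM phosphate pH 7.0 + 0.01% (detergent screen) or 0.0001% Triton X-100; 5.3 nM AmpC reagent; cpd preinc 15 min RT; nitrocefin (800 uM stock) to start; A480 q20 s × 4 min; Activity was normalised to no-enzyme and no-compound control wells.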
AmpC inh detg: blocks E. coli AmpC beta-lactamase in detergent assay; P00811; AmpC hydrolysis of nitrocefin, absorbance 480 nm, 0.01% Triton; Potency, µM (highest dose often 114 µM), actives largely listed as inhibitors; 370,000 tested, 0.041% active; further: nearly all actives have a fitted effect of over 25% in size
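20 mM phosphate pH 7.0 + 0.01% (detergent screen) or 0.0001% Triton X-100; 5.3 nM AmpC reagent; cpd preinc 15 min RT; nitrocefin (800 uM stock) to start; A480 q20 s × 4 min; Activity was normalised to no-enzyme and no-compound control wells.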
Numbers stand for hits; . = inactive; ? = inconclusive; / = no result shown; [ ] = another dose, or the depositor's remark. Sampled rows, rich in hits. Any-hit rate of the full collection: about 4.1%. Unless noted, the call rests on the fitted dose curve; in most records, active means well fitted curve in the direction sought with a large enough effect; inconclusive means small, poorly fitted or top-dose-only effect, or another doubt; inactive means no such curve, though single readings can be large; an effect the other way counts as inactive or inconclusive.

SMILES | AMA1-RON2 inh | FMDV antiviral | Sm TGR block | AmpC inh no detg | AmpC inh detg
COc1ccc(N2C(=O)CC(Sc3ccccc3C(=O)O)C2=O)c([N+](=O)[O-])c1 (centres undefined) | . | . | 11.2µM | . | ?
COc1ccc(N(C)S(=O)(=O)c2ccc3c(c2)n(C)c(=O)c(=O)n3C)cc1 | / | . | . | / | .
OCC1(CC2CCCCO2)CCN(Cc2ccccc2-c2ccco2)CC1 (centres undefined) | . | . | ? | . | .
CCCCc1cc(-c2n[nH]c(=S)o2)c2ccccc2n1 | . | . | 45µM | . | .
Cc1ccc(S(=O)(=O)N(CC(=O)NCc2ccco2)Cc2ccc(F)cc2)cc1 | . | . | 39.8µM | . | ?
CCOC(=O)C(C)(C)N(Cc1ccc(Cl)cc1)S(=O)(=O)c1ccc(Cl)c([N+](=O)[O-])c1 | / | / | ? | . | .
O=C(CSc1ccc(-c2ccco2)nn1)NC1CCCCC1 | . | . | 8.91µM | . | .
O=C1C(=C2SCCCS2)CC/C1=C\c1ccc(F)cc1 | . | 5.01µM | . | . | .
O=c1c(-c2ccc(Cl)cc2)nc2cnc(N3CCOCC3)nc2n1CCc1ccccc1 | / | . | / | / | /
O=C(/C=C/c1cn(-c2ccccc2)nc1-c1cccnc1)c1ccco1 | . | 14µM | . | . | .
COc1ccccc1CN(Cc1cc2cc(C)ccc2[nH]c1=O)Cc1nnnn1Cc1ccco1 | . | ? | 40µM | . | .
Cc1cc(=O)n(Cc2ccccc2)c(O)c1C#N | . | . | ? | . | ?
O=C(C1CCCN(S(=O)(=O)c2cccc3nsnc23)C1)N1CCN(c2ccccn2)CC1 (centres undefined) | . | 28µM | . | . | .
CN(C)CCNc1oc(COc2ccc(-c3ccccc3)cc2)nc1C#N | . | . | 45µM | . | .
O=C(O)CN1C(=O)/C(=C/c2ccc(SCc3ccccc3)o2)SC1=S | . | . | 10µM | . | .
Cc1cc(O)c(C(c2ccccc2)N2CCN(c3ccc(F)cc3)CC2)c(=O)n1Cc1ccco1 (centres undefined) | / | . | 3.5µM | / | .
CCOc1ccc2[nH]c(=O)c(CN(Cc3ccco3)Cc3nnnn3Cc3ccccc3)cc2c1 | . | . | 22µM | . | .
COc1ccc(/C=C/C(=O)NC(=S)Nc2ccc(S(=O)(=O)Nc3ccc(OC)nn3)cc2)cc1 | . | . | . | . | .
CCn1ccnc1CN1CCC(n2nccc2NC(=O)c2ccccc2OC)CC1 | . | 10µM | . | . | .
O=C(Oc1ccc(N(C(=O)c2ccncc2)S(=O)(=O)c2ccc(Cl)cc2)cc1)c1ccncc1 | . | . | 18µM | . | .
COc1ccc(N(C(=O)c2ccncc2)S(=O)(=O)c2cccs2)cc1 | . | . | 25µM | . | .
O=C(NCCc1ccccn1)c1cccc(S(=O)(=O)N2CCCCCC2)c1 | . | . | . | / | .
O=[N+]([O-])c1nn(-c2ccc3c(c2)OCCO3)n(O)c1=NCc1ccccc1Cl | . | / | . | . | ?
COc1ccc(CN2CCN(CCCc3ccccc3)C(CCO)C2)c(O)c1 (centres undefined) | . | . | ? | . | .
COc1ccc(Cl)cc1NC(=S)NCCc1ccc(S(N)(=O)=O)cc1 | . | . | 2.8µM | . | .
SMILES | AMA1-RON2 inh | FMDV antiviral | Sm TGR block | AmpC inh no detg | AmpC inh detg
CCc1cc(=O)oc2cc(C)c(CN3CCCC3)c(O)c12 | 12µM | . | ? | 11µM | ?
COc1ccc(C2(O)CCN(CC(=O)Nc3nc(-c4ccccc4)cs3)CC2)cc1 | . | 28.2µM | . | . | .
Cc1cc(Nc2c(C)n(C)n(-c3ccccc3)c2=O)n2c(nc3ccccc32)c1C#N | . | . | 22µM | . | .
Cc1c(C(=O)N(C)C)sc2c1c(=O)n(-c1ccccc1C(F)(F)F)c(=O)n2Cc1ccccc1C#N | / | . | . | / | .
O=C(O)c1ccc(N/N=C/c2ccc3c(c2)OCO3)cc1 | . | 25.1µM | . | . | .
CCc1nc2c(OCc3ccc(C(F)(F)F)cc3)cccn2c1N(C)C(=O)c1ccc(C)cc1 | . | ? | / | / | /
CC(C)CCN(Cc1ccco1)C(=O)c1cc2c(s1)-c1ccccc1OC2 | / | . | . | / | .
CC(C)(CNC(=O)c1cnn(-c2ncc3c(n2)-c2ccccc2CC3)c1C1CC1)N1CCOCC1 | / | . | / | / | /
COc1cc(/C=N/O)ccc1OCc1ccc(C(=O)O)cc1 | . | 4.47µM | . | . | .
O=C(O)C1NCCN(C(=O)c2ccc3c(ccc4ccccc43)c2)C1C(=O)O (centres undefined) | / | . | / | / | /
O=C(/C(=C/c1cccnc1)n1ccnc1)c1ccc(Cl)cc1Cl | . | ? | . | . | .
CCOC(=O)CN1c2ccccc2NC(=O)CC1C (centres undefined) | . | . | 32µM | . | ?
Cc1ccc(CN2C(=O)C(O)(CC(=O)c3ccc(C)cc3)c3ccccc32)cc1 (centres undefined) | / | . | . | / | .
CCCc1nc(SC2CCCC2)c2c(=O)n(C)c(=O)n(C)c2n1 | . | ? | . | 35.5µM | ?
Cc1oc(-c2ccccc2NC(=O)C2CCC2)nc1CNC(=O)c1ccccn1 | / | . | / | / | /
COc1ccc(C(=O)Oc2cc(C)c(CN3CCOCC3)cc2C)cc1OC | . | ? | 40µM | . | .
Cc1ccc(-n2ncc(C(=O)NCc3ccco3)c2C2CCN(C(=O)OC(C)(C)C)CC2)cc1C | / | . | . | / | .
CCN(CC)C(=O)CSc1nc2c(c(=O)n(C)c(=O)n2C)n1Cc1ccccc1 | / | . | . | / | .
CCC1CN(CCNC(=O)C2CCCCN2C)Cc2cc(OC)ccc2O1 (centres undefined) | / | . | / | / | /
Cc1cc2c3c(c1)C(C)CC(C)(C)N3C(=O)C2=O (centres undefined) | . | . | / | . | .
COc1ccccc1N1CCN(c2ncnc3c2cnn3C)CC1 | / | . | . | / | .
Cc1ccc(NS(=O)(=O)c2cccc(C(=O)NNC(=O)c3cccn3C)c2)c(C)c1 | . | . | . | 16µM | .
Cc1ccc(-c2cc(-c3ccc(C)cc3)[n+](-c3ccc(C(=O)[O-])cc3)c(-c3ccc(C)cc3)c2)cc1 | . | . | . | . | .
CCOc1ccccc1NC(=O)Cn1c(=O)n(-c2ccc(F)cc2)c(=O)c2sc3ccccc3c21 | / | . | . | / | .
COC(=O)c1ccccc1NC(=O)Cn1c(=O)n(-c2cccc(OC)c2)c(=O)c2c(C)c(C(=O)N(C)C)sc21 | / | . | . | / | .
SMILES | AMA1-RON2 inh | FMDV antiviral | Sm TGR block | AmpC inh no detg | AmpC inh detg
CCCN1Cc2cccc(C(=O)Nc3ccccc3F)c2C1=O | / | . | . | / | .
O=C(CCN1C(=O)C2CCCCC2C1=O)N1CCN(S(=O)(=O)c2cccc(F)c2)CC1 (centres undefined) | . | . | 56.2µM | . | .
Cn1cc(NC(=O)c2cc(NC(=O)c3cc(NC=O)cn3C)cn2C)cc1C(=O)NCCC(=N)N | / | / | 14.1µM | . | .
COc1cc(=O)n2c(c1C(=O)N(C)Cc1nccs1)CCN(Cc1cccc(F)c1F)CC2 | / | . | / | / | /
Cc1ccc(CN2CCNC(=O)C2CC(=O)NCCCn2ncc3ccccc32)o1 (centres undefined) | . | . | 25.1µM | . | .
Cc1cc(O)c(C(c2ccccc2)N2CCN(c3ccccc3)CC2)c(=O)n1Cc1ccco1 (centres undefined) | / | . | 3.2µM | / | .

Bioassay records: PubChem BioAssay, National Center for Advancing Translational Sciences (NCATS)
